A short description of test [1]: NCI Yeast Anticancer Drug Screen. Data for the rad50 strain (AID 155).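 Also: 0% = growth of vehicle-only cultures of the same strain.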 The following applies: S. cerevisiae rad50 strain growth inhibition, stronger effect = higher value. Summed up: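 Relative growth inhibition (compound vs vehicle) was measured in yeast with a defined repair-gene alteration.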
Test [2] in a line: NCI Yeast Anticancer Drug Screen. Data for the mec2-1 strain (AID 157). The settings on record: S. cerevisiae mec2-1 strain, stronger effect = higher value. The gist of the method:
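Readout is yeast growth inhibition, normalised to vehicle-treated controls, in the mec2-1 strain exposed to compound.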

Test [3] can be described thus: NCI Yeast Anticancer Drug Screen. Data for the sgs1 mgt1 strain (AID 161).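 Also: 0% = growth of cultures given vehicle only.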 The following applies: S. cerevisiae sgs1 mgt1 strain, stronger effect = higher value. Summed up:
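Growth of a repair-deficient yeast mutant was monitored after compound treatment and expressed as inhibition relative to vehicle-treated cultures.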

Test [4] in a line: NCI Yeast Anticancer Drug Screen. Data for the cln2 rad14 strain (AID 165).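 Also: 0% = growth equal to vehicle treated cultures.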 The settings on record: S. cerevisiae cln2 rad14 strain, stronger effect = higher value. Summed up:
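Relative to vehicle controls, growth inhibition of compound-treated cln2 rad14 yeast was recorded.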

Test [5] is described as follows: NCI Yeast Anticancer Drug Screen. Data for the bub3 strain (AID 167). The settings on record: S. cerevisiae bub3 mutant strain, stronger effect = higher value. The gist of the method:
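Screening used yeast with an engineered genetic alteration affecting cell cycle control. Compound-exposed cultures were compared with vehicle cultures, and reduced growth was taken as inhibition.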

Test [6] is described as follows: NCI Yeast Anticancer Drug Screen. Data for the mlh1 rad18 strain (AID 175). The following applies: S. cerevisiae mlh1 rad18 strain growth inhibition, stronger effect = higher value. Summed up:
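Test agents were incubated with a yeast strain of defined genotype (DNA damage repair defect). Inhibition of growth was derived by comparison with vehicle-exposed cultures.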

Setting [7] is: at 5.0 µM (retest, dose inferred, filed as 0.5).
The mark [8] stands for this setting: at 50.0 µM (retest, dose inferred, filed as 5.0).

This is part of a sample that, as a whole, favours compounds with a hit. Of some 79,000 tested, about 15% had one in any assay. A number with no mark means an inactive call. Calls of active or inactive are those of the source. Rule as the data show it: active = growth inhibition above about 70%; inactive = the rest.

Take `CCOc1cc2c(cc1O)/C(=N\OC)C[C@@H]1[C@@H]2CC[C@]2(C)[C@@H](O)CC[C@@H]12`: the growth inhibition in test [1] (setting [7]) was 16%; in test [1] (setting [8]), 59%; in test [1] (at 50.0 µM), 13.9%; in test [2] (setting [7]), 0%; in test [2] (setting [8]), 42%; in test [2] (at 50.0 µM), -2.45%. Also, the growth inhibition was 5% in test [3] (setting [7]); 86% (active) in test [3] (setting [8]); 9.8% in test [3] (at 50.0 µM); 23% in test [4] (setting [7]); 67% in test [4] (setting [8]); 24.8% in test [4] (at 50.0 µM). For the same compound, the growth inhibition was 25% in test [5] (setting [7]); 71% (active) in test [5] (setting [8]); 13.6% in test [5] (at 50.0 µM); 16% in test [6] (setting [7]); 68% in test [6] (setting [8]); 79.1% (active) in test [6] (at 50.0 µM).

For the compound `CN1CCC(c2ccccc2)(c2ccccc2)C(=O)C1`, the growth inhibition in test [1] (setting [7]) is 11%; in test [1] (setting [8]), 95% (active); in test [1] (at 50.0 µM) it was 95.2% (active); in test [2] (setting [7]) it was -5%; in test [2] (setting [8]) it was 83% (active); in test [2] (at 50.0 µM), 94% (active). Further, the growth inhibition in test [3] (setting [7]) is 21%; in test [3] (setting [8]) it was 95% (active); in test [3] (at 50.0 µM), 93.8% (active); in test [4] (setting [7]), 15%; in test [4] (setting [8]) it was 69%; in test [4] (at 50.0 µM) it was 74.3% (active). Further, the growth inhibition is 34% in test [5] (setting [7]); 96% (active) in test [5] (setting [8]); 89.2% (active) in test [5] (at 50.0 µM); 47% in test [6] (setting [7]); 95% (active) in test [6] (setting [8]); 94.5% (active) in test [6] (at 50.0 µM).

As for `Oc1c(C(Nc2ccccc2)c2ccccc2)ccc2cccnc12` (stereo unspecified), the growth inhibition in test [1] (setting [7]) is -5%; in test [1] (setting [8]), 92% (active); in test [1] (at 50.0 µM), 96.9% (active); in test [2] (setting [7]), -2%; in test [2] (setting [8]), 97% (active); in test [2] (at 50.0 µM) it was 81.2% (active). In addition, the growth inhibition was -4% in test [3] (setting [7]); 94% (active) in test [3] (setting [8]); 99% (active) in test [3] (at 50.0 µM); -4% in test [4] (setting [7]); 92% (active) in test [4] (setting [8]); 96.2% (active) in test [4] (at 50.0 µM). The figures for the growth inhibition in test [5] (setting [7]), in test [5] (setting [8]) and in test [5] (at 50.0 µM) were -8%, 94% (active) and 84% (active), respectively.

Consider `CCOC(=O)c1c(C)[nH]c2ccc(O)cc12`, for which the growth inhibition in test [1] (setting [7]) is 6%; in test [1] (setting [8]), 15%; in test [1] (at 50.0 µM), 98.3% (active); in test [2] (setting [7]) it was 1%; in test [2] (setting [8]), -3%; in test [2] (at 50.0 µM), 96% (active). The growth inhibition in test [3] (setting [7]) is -13%; in test [3] (setting [8]) it was 20%; in test [3] (at 50.0 µM), 97% (active); in test [4] (setting [7]), -12%; in test [4] (setting [8]) it was -10%; in test [4] (at 50.0 µM), 94.3% (active). In addition, the growth inhibition in test [5] (setting [7]) was -24%; in test [5] (setting [8]), 5%; in test [5] (at 50.0 µM), 97.3% (active); in test [6] (setting [7]), -6%; in test [6] (setting [8]), 50%; in test [6] (at 50.0 µM), 96.9% (active).

For the compound `N=C1C=C(N)C(=O)c2ccccc21`, the growth inhibition in test [1] (setting [7]) was 29%; in test [1] (setting [8]) it was 87% (active); in test [1] (at 50.0 µM) it was 97.5% (active); in test [2] (setting [7]), 16%; in test [2] (setting [8]), 40%; in test [2] (at 50.0 µM) it was 65.5%. For the same compound, the growth inhibition was 25% in test [3] (setting [7]); 80% (active) in test [3] (setting [8]); 93.8% (active) in test [3] (at 50.0 µM); 12% in test [4] (setting [7]); 54% in test [4] (setting [8]); 75.9% (active) in test [4] (at 50.0 µM). Besides, the growth inhibition in test [5] (setting [7]) was 31%; in test [5] (setting [8]), 85% (active); in test [5] (at 50.0 µM), 94.3% (active).

In the case of `CN1CCC(CN2c3ccccc3Sc3ccccc32)C1` (stereo unspecified), the growth inhibition in test [1] (setting [7]) was 2%; in test [1] (setting [8]) it was 16%; in test [1] (at 50.0 µM), 38.5%; in test [2] (setting [7]) it was 2%; in test [2] (setting [8]), -27%; in test [2] (at 50.0 µM), -22.9%. Also, the growth inhibition in test [3] (setting [7]) is -8%; in test [3] (setting [8]), 11%; in test [3] (at 50.0 µM), 21.1%; in test [4] (setting [7]), -17%; in test [4] (setting [8]), -1%; in test [4] (at 50.0 µM), 51.2%. For the same compound, the growth inhibition in test [5] (setting [7]) is 26%; in test [5] (setting [8]) it was 6%; in test [5] (at 50.0 µM), 19.4%.

Regarding `COC(=O)[C@]1(C)CCC[C@@]2(C)[C@@H]3C[C@@H]4[C@H]5C[C@@]3(CC[C@@H]21)C[C@@]45C`, the growth inhibition was 31% in test [1] (setting [7]); 99% (active) in test [1] (setting [8]); 92.2% (active) in test [1] (at 50.0 µM); 28% in test [2] (setting [7]); 99% (active) in test [2] (setting [8]); 93.5% (active) in test [2] (at 50.0 µM). The growth inhibition in test [3] (setting [7]) is 34%; in test [3] (setting [8]), 99% (active); in test [3] (at 50.0 µM) it was 93.7% (active); in test [4] (setting [7]), 31%; in test [4] (setting [8]), 99% (active); in test [4] (at 50.0 µM), 92.3% (active). The growth inhibition is 32% in test [5] (setting [7]); 100% (active) in test [5] (setting [8]); 92.2% (active) in test [5] (at 50.0 µM); 37% in test [6] (setting [7]); 99% (active) in test [6] (setting [8]); 86.8% (active) in test [6] (at 50.0 µM).

Regarding `O=C(c1ccccc1)C(O)C(Br)(CBr)c1ccccc1` (stereo unspecified), the growth inhibition in test [1] (setting [7]) is 19%; in test [1] (setting [8]), 97% (active); in test [1] (at 50.0 µM) it was 90.7% (active); in test [2] (setting [7]), 11%; in test [2] (setting [8]) it was 98% (active); in test [2] (at 50.0 µM), 94.5% (active). The growth inhibition in test [3] (setting [7]) is 4%; in test [3] (setting [8]) it was 98% (active); in test [3] (at 50.0 µM) it was 97.3% (active); in test [4] (setting [7]), 15%; in test [4] (setting [8]) it was 82% (active); in test [4] (at 50.0 µM), 94.8% (active). Besides, the growth inhibition in test [5] (setting [7]) was 2%; in test [5] (setting [8]), 98% (active); in test [5] (at 50.0 µM) it was 96.8% (active); in test [6] (setting [7]) it was 6%; in test [6] (setting [8]), 97% (active); in test [6] (at 50.0 µM), 93.7% (active).

Take `CN(Cc1ccccc1)c1ccc(SC#N)cc1`: the growth inhibition in test [1] (setting [7]) is -2%; in test [1] (setting [8]), 82% (active); in test [1] (at 50.0 µM), 81% (active); in test [2] (setting [7]), -4%; in test [2] (setting [8]), 61%; in test [2] (at 50.0 µM), 87.5% (active). The growth inhibition in test [3] (setting [7]) is -5%; in test [3] (setting [8]), 90% (active); in test [3] (at 50.0 µM), 79.5% (active); in test [4] (setting [7]), -5%; in test [4] (setting [8]) it was -4%; in test [4] (at 50.0 µM), 24.6%. The growth inhibition was 6% in test [5] (setting [7]); 80% (active) in test [5] (setting [8]); 92.7% (active) in test [5] (at 50.0 µM); 3% in test [6] (setting [7]); 85% (active) in test [6] (setting [8]); 89% (active) in test [6] (at 50.0 µM).

For `CC(C)(C)c1ccc(O)c(Br)c1`, the growth inhibition was 0% in test [1] (setting [7]); -4% in test [1] (setting [8]); 90.9% (active) in test [1] (at 50.0 µM); -38% in test [2] (setting [7]); 5% in test [2] (setting [8]); 79.8% (active) in test [2] (at 50.0 µM). The growth inhibition in test [3] (setting [7]) is 0%; in test [3] (setting [8]), 2%; in test [3] (at 50.0 µM) it was 83.8% (active); in test [4] (setting [7]) it was 1%; in test [4] (setting [8]), -4%; in test [4] (at 50.0 µM), 35.5%. The growth inhibition was 31% in test [5] (setting [7]); -4% in test [5] (setting [8]); 42.6% in test [5] (at 50.0 µM); 1% in test [6] (setting [7]); 8% in test [6] (setting [8]); 86.8% (active) in test [6] (at 50.0 µM).
